High-throughput results as filed in PubChem BioAssay.
CtBP-E1A inh: blocks the CtBP interaction with E1A; AID 651724; hit rate 0.49% among 340,000; AlphaScreen GST-E1A/His-CtBP binding, 1536-well; stronger effect = lower value; activity change, % (concentration not given with the values); in the data active = activity change below about -65%; inconclusive = mostly about -30% to -63%; also: % is scaled to controls: 0 for no effect and ±100 for the full control effect
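Homogeneous bead-based format: GST-tagged E1A captured on glutathione donor beads, His-tagged CtBP on nickel acceptor beads; compounds precede bead addition by 2 h at 37 °C.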
JMJD2A Tudor inh: inhibitors of human JMJD2A Tudor domain. AlphaScreen JMJD2A-Tudor / H3K4me3 peptide binding. Potency, µM (doses to about 114 µM), for inactives: top-dose activity change, negative = inhibition, hits mostly inhibitors. hit rate 4.4% among 390,000; also: potency is read from the fitted curve at half-maximal effect; % is scaled to controls: 0 for no effect and ±100 for the full control effect; nearly all actives have a fitted effect of over 50% in size
BAZ2B inh: blocks human BAZ2B | hit rate 4.4% among 360,000 | Potency, µM (series often up to 114 µM), inactives show at the top dose activity change, negative = inhibition, hits mostly inhibitors | Q9UIF8 | AlphaScreen BAZ2B-H3K14Ac peptide displacement; also: potency is read from the fitted curve at half-maximal effect; % is scaled to controls: 0 for no effect and ±100 for the full control effect; nearly all actives have a fitted effect of over 60% in size
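BAZ2B 50 nM plus b-H3(5-23)K14Ac 50 nM, PBS pH 7.4/0.01% Tween-20, 30 min RT; compound added (max 110 uM), 30 min RT; streptavidin donor/Ni-chelate acceptor beads 10 ug/mL final, 20 min dark; AlphaScreen read.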
Six1-Eya2 blk: blocks human Six1 binding to Eya2. AlphaScreen GST-Six1/His-Eya2 binding, biochemical; stronger effect = lower value. activity change, % (no concentration beside the values). hit rate 0.56% among 360,000; in the data active = activity change below about -65%; inconclusive = mostly about -30% to -63%; also: % is scaled to controls: 0 for no effect and ±100 for the full control effect
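Compounds are tested against tagged Six1 and Eya2 proteins bridged by glutathione donor and nickel acceptor beads; after a one-hour incubation at 37 °C without light, AlphaScreen emission is recorded.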
HP1b binding inh: blocks HP1-beta chromodomain binding to methylated histone tails | P83916 | AlphaScreen HP1-beta / biotin-H3K9me3 peptide binding | Potency, µM (titrated, usually from 114 µM), inactives show at the highest dose activity change, negative = inhibition, hits mostly inhibitors | hit rate 0.56% among 390,000 | AID 540317; also: potency is read from the fitted curve at half-maximal effect; nearly all actives have a fitted effect of over 70% in size
Target sequence (P83916 whole entry, looked up): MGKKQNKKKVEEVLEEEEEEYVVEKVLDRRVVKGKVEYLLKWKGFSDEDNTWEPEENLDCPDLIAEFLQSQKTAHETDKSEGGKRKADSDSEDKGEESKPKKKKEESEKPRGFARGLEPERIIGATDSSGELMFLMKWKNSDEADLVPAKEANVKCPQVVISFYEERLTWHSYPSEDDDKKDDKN
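Compound inhibition of the preformed complex between 50 nM HP1-beta and 50 nM biotinylated H3K9me3 peptide was read by AlphaScreen. Buffer was PBS pH 7.4 with 0.01% Tween-20. Incubations ran 30 min at room temperature, with 10 ug/mL donor/acceptor beads.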
TDP1 block: TDP1 (human) enzyme inhibition; Q9NUW8; hit rate 0.28% among 350,000; Potency, µM (series often up to 130 µM), inactives show top-dose activity change, negative = inhibition, actives largely listed as inhibitors; recombinant TDP1, AlphaScreen DNA substrate cleavage; AID 485290; also: potency is read from the fitted curve at half-maximal effect; % is scaled to controls: 0 for no effect and ±100 for the full control effect; nearly all actives have a fitted effect of over 40% in size
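Compounds were preincubated with Tdp1 (1 nM final) for 15 min at room temperature before substrate (15 nM final) started a 5 min reaction; beads (10 ug/ml final) were then added for 10 min before AlphaScreen detection.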
An asterisk follows results filed as active; ? = inconclusive; · = no result shown; ! = not confirmed by another sample; [ ] = dose if it differs, or a comment. Rows were chosen to be rich in hits. Some 5.3% of all compounds tested hit in one or more screens of this group. Unless noted, calls follow the shape of the dose curve; as a rule, active = well fitted inhibition curve with a large enough effect; inconclusive = small, poorly fitted or top-dose-only effect; inactive = no such curve, though single readings can be large or run the other way.

SMILES	CtBP-E1A inh	JMJD2A Tudor inh	BAZ2B inh	Six1-Eya2 blk	HP1b binding inh	TDP1 block
Cc1ccc(C(=O)N2CCc3cc(CNS(=O)(=O)c4cccs4)ccc32)cc1	·	-2%	-1%	·	30%[57 µM]	0%
COc1ccc(NS(=O)(=O)c2cc(N)ccc2N2CCCCC2)cc1	-9	?	?	-6	-1%	6%
O=C(O)/C=C\C(=O)Nc1ccc(N2CCN(c3ccc(F)cc3)CC2)cc1	-15	?	?	-16	?	0%
CCOC(=O)/C(=C/C=C1\Sc2cc(C)c(C)cc2N1CC)C(C)=O	-15	-21%	40µM*	-7	16%	1%
Cc1ccc2[nH]c(=O)c(CN(CCCO)Cc3nnnn3Cc3ccco3)cc2c1	·	-21%[57.1 µM]	·	·	19%[57 µM]	2%
CC1(C)CCCN(C(=O)c2ccc3c(c2NCCO)C(=O)c2ccccc2C3=O)C1	-1	40µM*	14µM*	?	-79%	-1%
C(=N\N1CCN(c2ccccn2)CC1)/c1cccc2ccccc12	?	40µM*	35µM*	?	?	10%
Cc1cccc(-c2nc3scc(CCNC(=O)c4ccccc4Cl)n3n2)c1	·	-4%	4%	·	26%[57 µM]	5%
Cc1ccccc1C(=O)NNC(=O)/C=C\C(=O)O	0	50µM*	0%	-12	-32%	1%
Cc1ccccc1Cn1c(CN2CCC(C(=O)NCCN(C)C)CC2)cc2ccccc21	·	?	?	·	3%	9%
CNc1nc(-c2c[nH]c3ccccc23)cs1	93	18µM*	35µM*	90	?	11%
COc1ccc(OC)c(S(=O)(=O)Nc2cc3c(cc2N2CCCC2)n(C)c(=O)c(=O)n3C)c1	?	32µM*	50µM*	-20	7%	5%
COc1cccc(-c2nc(N3CCCCC3C)c3ccccc3n2)c1O (stereo unspecified)	-29	40µM*	?	?	-36%	8%
COc1ccc(C)cc1NC(=O)c1c2c(nc3ccccc13)C(=O)N(C1CCCCC1)C2	·	-34%	?	·	3%	10%
O=C(Cc1ccc(F)cc1)NC1CC(=O)N(c2ccccc2)C1 (stereo unspecified)	·	-8%	-1%	·	-2%	3%
C(=N\N(c1ccccc1)c1ccccc1)/c1ccc2c(c1)OCO2	0	-4%	-1%	3	22%	-2%
Oc1ccc(N2CCN(C(c3ccccn3)c3nnnn3C3CCCC3)CC2)cc1 (stereo unspecified)	2	25µM*	-11%	-1	?	-2%
CCOc1cc(CNCc2ccc3c(c2)OCO3)ccc1OC	5	-11%	-26%	-4	46%	·
Cc1cc(C)cc(NC(=O)C2CC(=O)N(c3ccccc3)C2)c1 (stereo unspecified)	·	-1%	-14%	·	32%	2%
CCCC(C(=O)O)n1c(O)c(C=C2N=c3ccccc3=N2)sc1=S (stereo unspecified)	?	20µM*	-32%	-10	-2%	·
COc1cccc(NC(=O)N2CCC(n3c(C)nc4cccnc43)CC2)c1	·	-1%	-7%	·	12%	-6%
CC(C)(C)NC(=O)COc1ccc(CNCCc2ccccc2)cc1	11	-4%	-17%	5	32%	5%
O=C(CCc1nc2ccccc2s1)OCc1ccccc1	25	26%	86%	50	284%	-1%
CC1CCCCC1NC(=O)COC(=O)c1c2c(nc3ccccc13)/C(=C/c1ccco1)CC2 (stereo unspecified)	-1	45µM*	45µM*	?	-35%	-2%
COCCCn1c(C)cc(C(=O)COC(=O)C23CC4CC(CC(O)(C4)C2)C3)c1C	7	-18%	12%	0	8%	4%
SMILES	CtBP-E1A inh	JMJD2A Tudor inh	BAZ2B inh	Six1-Eya2 blk	HP1b binding inh	TDP1 block
CN1CCC(NC(=O)c2cccc(Oc3ccccc3)c2)CC1	3	-25%	-12%	5	25%	2%
O=C(O)COc1ccccc1C(Nc1cccnc1)c1cc(Cl)c2cccnc2c1O (stereo unspecified)	-91*	22µM*	20µM*	-67*	?	-3%
CCOC(=O)/C(C#N)=N/Nc1c(C)n(C)n(-c2ccccc2)c1=O	-7	-17%	79µM*	-13	56%	8%
c1cc2c3c(cccc3c1)NC1(CCCCCC1)N2	-11	-9%[57.1 µM]	-35%	3	-2%	-6%
Cc1ccccc1OCc1nc(C#N)c(N2CCCC2)o1	1	0%	45µM*	-4	20%	0%
O=C(NCc1ccccc1)C1Nc2ccc(OC(F)(F)F)cc2C2C=CCC12 (stereo unspecified)	2	-31%	·	-5	16%	·
Cc1c(-c2nsc(NC(=O)c3ccc(Cl)cc3)n2)nnn1-c1ccc(C(C)C)cc1	·	-12%	4%	·	-11%	5%
S=c1nc(-c2cc(Cl)ccc2Cl)[nH][nH]1	-2	5µM*	-23%	-1	?	8%
CC1(C)CCCC2=C1CC1C(=O)N(O)C(=O)C1C2 (stereo unspecified)	1	-2%	19%	11	28%	4%
CCOc1ccc(OCC)c(NC(=O)CCc2nc3cccnc3n2Cc2cccs2)c1	·	-21%	-15%	·	34%	6%
CCOc1ccc(NS(=O)(=O)c2ccc3[nH]c4c(c3c2)CCCCC4)cc1	·	28µM*	-27%[57.1 µM]	·	-14%	6%
CCOc1ccc(/C=N/n2c(COc3ccccc3)n[nH]c2=S)cc1OC	·	20µM*	23%	-1	-10%	·
Cc1ccc(N2C(=O)C3C4C=CC(CNC(=S)N5CCN(c6ccccc6)CC5)(O4)C3C2=O)cc1 (stereo unspecified)	·	?	·	2	?	7%
Cc1ccc(-n2nc3c(=O)n(C(C)C(=O)NCCC4=CCCCC4)nc(C)c3c2C)cc1 (stereo unspecified)	·	45µM*	-25%	0	46%	4%
Cc1ccc(S(=O)(=O)c2nc(-c3cccc(C)c3)oc2N2CCCCC2)cc1	·	-20%	-31%	·	8%	-8%[12.3 µM]
OCCC1CCCCN1CC(O)COCc1ccc(Cl)cc1 (stereo unspecified)	-7	22µM*	?	6	?	6%
CCOc1ccc(C2C(C(=O)Nc3ccccc3)=C(C)N=c3s/c(=C/c4cccc(OCC(=O)O)c4)c(=O)n32)cc1 (stereo unspecified)	-20	?	?	-19	9%	0%
COc1cc(C(CCN2CCN(c3ccccc3)CC2)c2c(OC)cc(OC)c3c(C)cc(=O)oc23)cc(OC)c1OC (stereo unspecified)	-23	?	?	?	-29%	21%
CCC(=O)N1c2ccc(S(=O)(=O)N3CCCCCC3)cc2CC1C (stereo unspecified)	·	-11%	·	·	20%	5%
CCCCCCC1CC(CCc2nc(=S)[nH][nH]2)C(=O)O1 (stereo unspecified)	3	32µM*	0%	-5	-17%	8%
